From PubChem
Most compounds without a hit are left out; they make up all but 2.9% or so of the library.
EPAC1 agonist: Validation qHTS for agonist of cAMP-regulated guanine nucleotide exchange factor 3 (EPAC1). AID 1645883, 2021. actives 1% (n = 16,000). Rap guanine nucleotide exchange factor 3 (Homo sapiens), O95398. Potency, µM, without a hit: max response, positive = active, actives largely listed as activators. EPAC1 Rap1b BODIPY-GDP exchange, fluorescence; note: nearly all actives have a fitted effect of over 70% in size
Target sequence (O95398 whole entry, looked up): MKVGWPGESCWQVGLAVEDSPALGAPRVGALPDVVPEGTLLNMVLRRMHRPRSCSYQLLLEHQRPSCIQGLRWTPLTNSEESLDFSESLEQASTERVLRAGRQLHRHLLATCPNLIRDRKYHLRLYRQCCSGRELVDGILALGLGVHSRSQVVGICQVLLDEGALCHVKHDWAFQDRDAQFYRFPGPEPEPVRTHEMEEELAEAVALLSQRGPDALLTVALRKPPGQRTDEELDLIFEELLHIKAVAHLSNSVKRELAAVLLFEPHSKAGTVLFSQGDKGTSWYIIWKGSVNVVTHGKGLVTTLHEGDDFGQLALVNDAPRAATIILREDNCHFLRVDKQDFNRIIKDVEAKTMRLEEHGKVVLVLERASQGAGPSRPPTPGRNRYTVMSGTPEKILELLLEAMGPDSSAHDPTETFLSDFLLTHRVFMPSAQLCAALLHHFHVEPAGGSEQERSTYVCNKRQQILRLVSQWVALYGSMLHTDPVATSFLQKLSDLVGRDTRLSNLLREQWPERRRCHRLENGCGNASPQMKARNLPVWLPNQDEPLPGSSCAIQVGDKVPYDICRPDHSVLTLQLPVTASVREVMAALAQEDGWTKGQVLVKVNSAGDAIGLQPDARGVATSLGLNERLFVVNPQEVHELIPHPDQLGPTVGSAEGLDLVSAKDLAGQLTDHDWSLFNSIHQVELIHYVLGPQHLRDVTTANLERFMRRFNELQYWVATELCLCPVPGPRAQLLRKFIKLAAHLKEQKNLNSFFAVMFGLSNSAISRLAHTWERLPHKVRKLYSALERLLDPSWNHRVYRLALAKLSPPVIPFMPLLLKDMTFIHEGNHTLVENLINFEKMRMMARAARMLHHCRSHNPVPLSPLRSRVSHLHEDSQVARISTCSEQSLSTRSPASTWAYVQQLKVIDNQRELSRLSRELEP
EPAC2 antag: Validation qHTS for antagonist of cAMP-regulated guanine nucleotide exchange factor 4 (EPAC2). Rap guanine nucleotide exchange factor 4 (Homo sapiens), Q8WZA2. EPAC2 Rap1B BODIPY-GDP exchange, fluorescence. Potency, µM (titrated, usually from 112 µM), inactives show at the top dose activity, negative = inhibition, most hits filed as inhibitors. actives 1.7% (n = 16,000);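 note: 100% = activation by cAMP agonist control; nearly all actives have a fitted effect of over 40% in size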
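Normalized against a 6.5 mM cAMP agonist control, compounds were tested on 100 nM EPAC2 exchanging Rap1B-bound BODIPY-GDP (250 nM) for 50 uM GDP. Fluorescence drop (ex 480, em 540 nm) was tracked at room temperature over 30 min at 5-min intervals.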
The depositor's hits bear a star; ! = not active in a repeat; [ ] = dose if it differs, or a comment. Calls come from the whole dose curve; as a rule, active = well fitted curve in the direction sought with a large enough effect; inconclusive = small, poorly fitted or top-dose-only effect, or another doubt; inactive = no such curve, though single readings can be large; an effect the other way counts as inactive or inconclusive. Unless noted, % is set by controls: 0 for no effect and ±100 for the full control effect; potency is the fitted concentration of half-maximal effect.

For CN(C)c1ccc(/C=C/c2cc(N(C)C)nc3ccccc23)cc1 the results were EPAC1 agonist -14.8% and EPAC2 antag inconclusive.
Screening CCNc1ncc2nc(-c3cccs3)c(=O)n(C[C@H]3CCCO3)c2n1 returned EPAC1 agonist -10.8% and EPAC2 antag 3.1%.
Screening Cc1cnc(SCc2ccccn2)nc1C1CCCN(C(=O)c2cc3ccccc3oc2=O)C1 (centres undefined) returned EPAC1 agonist 17.8% and EPAC2 antag -15.0%.
Screening COCCn1c(=O)c(-c2cccc(C#N)c2)nc2cnc(Nc3ccccc3)nc21 returned EPAC1 agonist 112µM* and EPAC2 antag 9.9%.
COc1ccccc1N1CCN(c2nc(CNC(=O)c3ccc4c(c3)OCO4)nc3ccccc23)CC1 was read as EPAC1 agonist 9.6% and EPAC2 antag inconclusive.
COc1ccc(CN2CCC3(CC2)c2ccccc2[C@@H](NC(=O)c2ccccc2OC)[C@@H]3O)cc1O was read as EPAC1 agonist -14.1% and EPAC2 antag 4.4%.
For Cc1cnc(SCc2ccccn2)nc1C1CCCN(C(=O)c2noc3c2CCCC3)C1 (centres undefined) the results were EPAC1 agonist -10.8% and EPAC2 antag inconclusive.
Screening COc1ccccc1CNc1nc(-c2cccc(NS(C)(=O)=O)c2)nc2ccccc12 returned EPAC1 agonist 100µM* and EPAC2 antag -22.3%.
For CCCC(=O)O[C@]1(C(=O)COC(=O)CC)[C@@H](C)C[C@H]2[C@@H]3CCC4=CC(=O)C=C[C@]4(C)[C@@]3(F)[C@@H](O)C[C@@]21C the results were EPAC1 agonist -34.7% and EPAC2 antag -5.3%.
Screening O=c1c(CCc2ccccc2)nc2cnc(N3CCOCC3)nc2n1Cc1cccs1 returned EPAC1 agonist -1.5% and EPAC2 antag 0.4%.
Screening COc1ccc(C(Cl)=C(c2ccc(OC)cc2)c2ccc(OC)cc2)cc1 returned EPAC1 agonist inconclusive and EPAC2 antag 3.16µM*!.
Screening COC(=O)C1=C(C)NC(C)=C([N+](=O)[O-])[C@H]1c1ccccc1C(F)(F)F returned EPAC1 agonist -14.7% and EPAC2 antag 50.1µM*.
`O=C(OC[C@H]1O[C@](O)(COC(=O)c2cccnc2)[C@@H](OC(=O)c2cccnc2)[C@@H]1OC(=O)c1cccnc1)c1cccnc1` gave EPAC1 agonist -15.6% and EPAC2 antag -1.1%.
For CC[C@H]1OC(=O)[C@H](C)[C@@H](O[C@H]2C[C@@](C)(OC)[C@@H](O)[C@H](C)O2)[C@H](C)[C@@H](O[C@@H]2O[C@H](C)C[C@H](N(C)C)[C@H]2O)[C@](C)(O)C[C@@H](C)/C(=N\OCOCCOC)[C@H](C)[C@@H](O)[C@]1(C)O the results were EPAC1 agonist -26.9% and EPAC2 antag 17.5%[56.6 µM].
Screening O=c1c(-c2ccc(Cl)cc2)nc2cncnc2n1Cc1ccccc1 returned EPAC1 agonist inconclusive and EPAC2 antag -27.7%.
`COCCn1c(=O)c(-c2cccc(C#N)c2)nc2cnc(Oc3ccccc3)nc21` gave EPAC1 agonist inconclusive and EPAC2 antag -20.1%.
Screening CN(C)c1ncc2nc(-c3ccc(F)cc3)c(=O)n(Cc3cccs3)c2n1 returned EPAC1 agonist -11.9% and EPAC2 antag 1.1%.
For COc1ccc(Nc2ncc3nc(-c4cccs4)c(=O)n(Cc4cccc(OC)c4)c3n2)cc1 the results were EPAC1 agonist inconclusive and EPAC2 antag 12.4%.
`COCC(=O)N1CCC2(CCCN(c3ccc(-c4ccccc4)cc3)C2)CC1` gave EPAC1 agonist -6.6% and EPAC2 antag -9.9%.
CON=C1C[C@]2(C[C@@H]3C[C@@H](C/C=C(\C)C[C@@H](C)/C=C/C=C4\CO[C@@H]5[C@H](O)C(C)=C[C@@H](C(=O)O3)[C@]45O)O2)O[C@H](/C(C)=C/C(C)C)[C@H]1C was read as EPAC1 agonist -227.0% and EPAC2 antag inconclusive.
Screening CCCCC(CC)CN=C(N)NC(N)=NCCCCCCN=C(N)NC(N)=NCC(CC)CCCC (centres undefined) returned EPAC1 agonist -49.0% and EPAC2 antag 56.2µM*.
O.O.O.O.O.O.O.O=S(=O)([O-])[O-].[Co+2] was read as EPAC1 agonist -31.8% and EPAC2 antag 50.1µM*.
For O=c1cnc2cnc(Oc3ccccc3)nc2n1Cc1cccs1 the results were EPAC1 agonist 9.8% and EPAC2 antag 12.6µM*.
Screening COC(=O)c1c(C)c2c(c(C)c1O)OC(=O)c1c(C)c(Cl)c(O)c(Cl)c1O2 returned EPAC1 agonist -23.2% and EPAC2 antag 2.51µM*.
Screening COc1cc(CNC(=O)CCCC/C=C/C(C)C)ccc1O returned EPAC1 agonist -36.5% and EPAC2 antag 39.8µM*!.
For CN(C)c1ncc2nc(-c3cccs3)c(=O)n(C[C@H]3CCCO3)c2n1 the results were EPAC1 agonist 112µM* and EPAC2 antag 36.3%.
COc1cccc(-c2nc3cc4c(cc3cc2CN(C(=O)c2cccs2)C2CC2)CCC4)c1OC was read as EPAC1 agonist -3.7% and EPAC2 antag inconclusive.
Screening COCCn1c(=O)c(-c2ccccc2)nc2cnc(Nc3ccccc3)nc21 returned EPAC1 agonist -14.5% and EPAC2 antag -15.0%.
For COC(=O)C1=C(C)NC(C)=C(C(=O)OCC(C)=O)C1c1ccccc1[N+](=O)[O-] (centres undefined) the results were EPAC1 agonist 8.8% and EPAC2 antag -8.3%.
Screening c1ccc2c(Cc3c[nH]c4ccccc34)c[nH]c2c1 returned EPAC1 agonist 100µM* and EPAC2 antag inconclusive.
`CC(C)NC(=O)[C@@H]1C[C@@H](Sc2nc3ccccc3[nH]2)CN1C1Cc2ccccc2C1` gave EPAC1 agonist 27.4% and EPAC2 antag -24.6%.
`COCCC(=O)NCC1Cc2cc(Cl)cc(-c3ccc4[nH]ccc4c3)c2O1` (centres undefined) gave EPAC1 agonist -10.0% and EPAC2 antag -23.0%.
Screening C=CS(=O)(=O)N(Cc1ccccc1Br)[C@H](CO)Cc1ccccc1 returned EPAC1 agonist 12.1% and EPAC2 antag 35.5µM*.
Screening Cc1ccc(CNc2nc(CN3CCCCC3c3cccnc3)nc3ccccc23)o1 (centres undefined) returned EPAC1 agonist -9.0% and EPAC2 antag inconclusive.
`C=CC(C1=CC(=O)C(OC)=CC1=O)c1ccccc1` (centres undefined) gave EPAC1 agonist 17.7% and EPAC2 antag 35.5µM*.
Screening Nc1ncnc2c1ncn2[C@H]1O[C@H](CO)[C@@H](O)[C@@H]1O returned EPAC1 agonist -13.7% and EPAC2 antag 12.4%.
Screening CCCCCCCCCCCC(=O)OC[C@@H](O)C1OC[C@H](O)[C@H]1O (some centres undefined) returned EPAC1 agonist -128.5% and EPAC2 antag inconclusive.
For Cc1noc(C)c1-c1nc(N2CCOCC2)c2ccccc2n1 the results were EPAC1 agonist -31.1% and EPAC2 antag 1.8%.
CC1(C)[C@H]2CC[C@]1(C)[C@H](O)C2 was read as EPAC1 agonist 18.1% and EPAC2 antag 10.1%.
Screening O=c1oc2c(O)c(O)cc3c(=O)oc4c(O)c(O)cc1c4c23 returned EPAC1 agonist 79.4µM*! and EPAC2 antag inactive.
Screening COc1ccccc1CNc1ccnc(-c2ccc3c(c2)OCO3)n1 returned EPAC1 agonist 100µM* and EPAC2 antag inconclusive.
For COc1ccc(-c2nc3cnc(Nc4cccc(OC)c4)nc3n(CCC#N)c2=O)cc1 the results were EPAC1 agonist 100µM* and EPAC2 antag 2.6%.
COc1ccccc1C(=O)N[C@@H]1c2ccccc2C2(CCN(Cc3ccc4c(c3)OCO4)CC2)[C@H]1O was read as EPAC1 agonist -2.1% and EPAC2 antag inconclusive.
